Reference: ChEMBL document CHEMBL1157539, “Thousands of chemical starting points for antimalarial lead identification” (Nature, 2010)

Legend:
Format in all cases: functional
[1] = system: Plasmodium falciparum; test: GSK_TCMDC: Inhibition of Plasmodium falciparum 3D7 in whole red blood cells, using parasite LDH activity as an index of growth. Test compounds present at 2uM
[2] = system: Plasmodium falciparum; test: GSK_TCMDC: Inhibition of Plasmodium falciparum Dd2 in whole red blood cells, using parasite LDH activity as an index of growth. Test compounds present at 2uM
[3] = system: HepG2; test: GSK_TCMDC: Percent inhibition of human HepG2 cell line. Test compounds present at 10uM.

Structure (SMILES)	Inhibition [1] [%]	Inhibition [2] [%]	Inhibition [3] [%]
O=C(Nc1ccc(Cl)cc1)c1ccc(S(=O)(=O)NCC2CCN(CC3CCCCC3)CC2)cc1.O=C(O)C(F)(F)F	93	8	40
Cc1cc(-c2cccc(CNC3CCN(C)CC3)c2)ccc1S(=O)(=O)NC1CCC1.O=C(O)C(F)(F)F	100	96	33
CCNc1cc(C)nc(Nc2ccc(NC(=O)c3ccccc3Br)cc2)n1	100	56	46
COc1ccc(CNCc2cccc(-c3ccc(-c4nc5cccc(C)c5[nH]4)s3)c2)cc1.O=C(O)C(F)(F)F	100	65	24
O=C(/C=C/c1ccc(Cl)c(Cl)c1)N1CCC(CN2CCC(Cc3nc4ccccc4[nH]3)CC2)CC1	100	95	34
CC(C)(C)OC(=O)NCC(=O)N(Cc1ccccc1)Cc1ccccc1	97	93	0
CS(=O)(=O)Nc1cccc(-c2cnc3[nH]cc(-c4ccc(C(=O)O)c(F)c4)c3c2)c1	99	76	27
CCN1CCC(N(Cc2ccc(-c3ccc(C(F)(F)F)cc3)cc2)C(=O)Cn2c(CCc3cccc(F)c3F)cc(=O)c3c2CCCC3)CC1.O=C(O)C(O)C(O)C(=O)O	100	96	55
Fc1ccc2[nH]c(-c3ccc(-c4cccc(CN5CCN(c6ccncc6)CC5)c4)cc3)nc2c1.O=C(O)C(F)(F)F	100	100	66
COc1c(C2CCN(CCCCNC(=O)c3cc(-c4ccc(C#N)cc4)n[nH]3)CC2)ccc2c1CCCC2	86	15	36
CC(=O)Nc1ncc(C(=O)Nc2cccc(-c3ccc(-c4nc5cc(C(F)(F)F)ccc5[nH]4)s3)c2)s1	100	99	90
Cc1ccc(Nc2ccnc3cc(-c4nccs4)ccc23)cc1C(O)c1ccccc1.Cl (stereo unspecified)	85	83	23
COc1ccc(CC2(c3ccc(F)cc3)N=C(N)N(CCCc3ccc4c(c3)OCO4)C2=O)cc1.O=C(O)C(F)(F)F (stereo unspecified)	98	97	60
CC(C)Nc1nc(NCCc2c[nH]cn2)nc(NCc2cccc3ccccc23)n1	90	0	4
c1ccc(COc2ccc(Nc3ncnc4cnc(-c5ccc(CNc6cccnc6)o5)cc34)cc2)cc1	96	19	2
Cc1ccccc1N1CCN(c2ncc(C(=O)NC3CC3)cc2Cl)CC1.O=C(O)C(F)(F)F	91	96	23
CN(C)c1ccnc2ccc(NC(=O)Nc3ccnc4ccccc34)cc12	100	99	15
CC(C)(C)c1nn(-c2ccccc2)c2[nH]c(=O)c(CNCCc3ccccc3)cc12	94	90	0
COc1ccc(CCN(C)CCOc2ccc(NC(=O)c3ccc([N+](=O)[O-])c4c(=O)c5ccccc5[nH]c34)cc2)cc1OC	91	25	38
CCN(CC)CCN(Cc1ccc(-c2ccc(C(F)(F)F)cc2)cc1)C(=O)Cn1nc(-c2ccc(C(F)(F)F)cc2)ccc1=O	100	83	44
CNC(=O)c1ccccc1Nc1nc(Nc2ccc(N3CCN(C)CC3)nc2)ncc1C.Cl	92	50	75
CC(C)Sc1nc2c(c(=O)n1Cc1ccco1)C1(CCCCC1)Cc1ccccc1-2	100	99	10
Cc1cccc2nc(-c3cccc(-c4cccc(NC(=O)Nc5ccc(F)c(F)c5F)c4)c3)[nH]c12	100	99	32
CC(=O)O.CCc1cc2c(cc1CC)CC(NC[C@@H](O)c1ccc(O)c3[nH]c(=O)ccc13)C2	100	9	0
O=C(Nc1cccc(CN2CCCN(CCc3ccccc3)CC2)c1)c1ccc(Cl)c(Cl)c1.O=C(O)C(F)(F)F	86	15	41
Cc1cc2nc(-c3ccc(C(=O)NCc4ccc(Cl)c(Cl)c4)cc3)[nH]c2cc1C	96	83	6
CCOCn1c(-c2ccccc2)cc2c3c(N)nc(N)nc3ccc21	91	66	62
